The list is not random: actives were taken first. Their share in the collection is about 3.5%.
MITF inh = inhibitors of human MITF; AlphaScreen MITF homodimerization, bead proximity signal; hit rate 0.91% among 650,000; inhibition, % at 2.6 µM; in the data active = inhibition above about 50%;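 note: 0% = vehicle wells with protein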
GPR151 activ = activators of human GPR151 | Q8TDV0 | PathHunter beta-arrestin GPR151 cells, luminescence | activation, % at 11.2 µM | hit rate 1% among 650,000; in the data active = activation above about 4.9%;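 note: 0% = median of compound wells and 100% = cells with positive control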
Target sequence (Q8TDV0 whole entry, looked up): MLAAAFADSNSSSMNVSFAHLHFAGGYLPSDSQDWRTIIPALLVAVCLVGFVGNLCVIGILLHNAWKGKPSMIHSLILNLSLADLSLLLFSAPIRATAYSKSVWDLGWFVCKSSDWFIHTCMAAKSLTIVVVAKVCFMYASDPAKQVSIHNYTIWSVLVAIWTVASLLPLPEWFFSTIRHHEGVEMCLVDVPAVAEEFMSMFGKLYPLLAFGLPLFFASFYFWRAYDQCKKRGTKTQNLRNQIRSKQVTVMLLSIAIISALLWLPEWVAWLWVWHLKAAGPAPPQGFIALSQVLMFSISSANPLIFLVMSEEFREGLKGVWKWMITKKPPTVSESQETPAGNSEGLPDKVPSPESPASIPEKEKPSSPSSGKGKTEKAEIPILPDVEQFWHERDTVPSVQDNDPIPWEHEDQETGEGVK
TEAD-YAP block = TEAD-YAP interaction inhibition; HEK-TIYL cells, TEAD-Gal4/YAP UAS-luciferase luminescence; inhibition, % at 9.12 µM; hit rate 1.4% among 640,000; in the data active = inhibition above about 32%;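 note: 0% = median of test compound wells and 100% = reference inhibitor wells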
FBW7 act = human FBW7 E3 ligase activation, primary screen; AlphaScreen FBW7–phospho-cyclin E peptide binding, activator screen; hit rate 0.13% among 650,000; normalized activity (activation), % at 26.1 µM; in the data active = normalized activity above about 1.9%;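 note: purified mutant Fbw7 with reduced substrate affinity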
MITF confirm = confirmation of human MITF inhibitors. shares compounds with MITF inh. AlphaScreen MITF homodimerization, biotin/His-MITF beads. inhibition, % at 2.6 µM. hit rate 16% among 4,700;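 active = inhibition above a cutoff derived from the DMSO control wells, cut at about 28% in these data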;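 note: 0% = MITF dimer wells with DMSO only; inhibitors lower the bead chemiluminescence by keeping MITF from dimerizing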
AlphaScreen DR = AlphaScreen optical interference, dose response counter-screen; shares compounds with MITF inh; AlphaScreen optical interference counterscreen, cell-free; IC50, µM; hit rate 6% among 480; call rule not given here
AlphaScreen intf2 = counter-screen: compounds optically interfering with AlphaScreen; shares compounds with MITF inh; LysRS AlphaScreen counterscreen, signal interference, triplicate; inhibition, % at 2.6 µM; hit rate 7.6% among 4,700;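 active = inhibition above a cutoff derived from the DMSO control wells, cut at about 30% in these data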
Numbers without * were called inactive; i = inactive; x = not tested or not shown; ! = a repeat was not active.

SMILES	MITF inh	GPR151 activ	TEAD-YAP block	FBW7 act	MITF confirm	AlphaScreen intf2	others
O=C(Cn1c(=O)oc2cc(Cl)ccc21)N1CCCC1	10.4	0.1	2.7	-0.1	x	x
Fc1ccccc1CN1CCN(Cc2cccc3ccccc23)CC1	73.8*	-0.7	-11.8	-0.2	18.9	-3.8
O=S(=O)(c1ccc2ccccc2c1)N1CCN(C2CCN(Cc3ccccc3)CC2)CC1	52.4*	0.7	9.1	-0.3	4.5	16.2
COc1ccccc1CNC(=O)CN1CCN(C)CC1	79.5*	0.0	-5.8	-0.1	4.5	12.9
O=C1CC(=O)N(Cc2ccco2)C(=S)N1	70.2*	0.4	-4.8	-1.0	-10.8	61.6*
CCC(C)c1ccccc1OCCNCCCOC (stereo not given)	58.2*	-0.9	-3.6	-0.1	2.3	2.9
CCOC(=O)c1c(NC(=O)C23CC4CC(CC(C4)C2)C3)sc(C(=O)Nc2ccccc2C)c1C	-4.8	1.2	10.6	0.2	x	x
CS(=O)(=O)N1CCN(Cc2ccc(F)cc2)CC1	62.4*	-0.7	3.9	0.0	-8.0	4.5
CCOC(=O)N1CCN(Cc2cccc(OC)c2OC)CC1	-9.8	-0.4	12.6	-0.2	x	x
O=C(O)CNC(=O)c1cc(Cl)cc([N+](=O)[O-])c1	-12.8	0.3	3.0	-0.1	x	x
c1cn(-c2ccc(Nc3nc4ncnc(NCCN5CCOCC5)c4[nH]3)cc2)cn1	87.7*	1.2	-6.3	-0.1	5.8	19.6
COc1ccc(/C=C(\C#N)C(=O)Oc2ccc([N+](=O)[O-])c3cccnc23)cc1	53.6*	-0.9	12.0	-1.9	51.4*	99.2*
COc1cc(Nc2nc(N3CCCC3CO)nc3c2ncn3-c2ccsc2)cc(OC)c1OC (stereo not given)	20.4	-0.6	18.0	-0.4	x	x
CCCCOC(=O)C1=C(C)NC(=O)NC1c1ccc(OCCC)cc1 (stereo not given)	4.8	-0.3	20.3	0.1	x	x
Nc1ccc(C(=O)O)c(O)c1	87.5*!	-0.5	4.6	-0.4	71.7*	-16.2	AlphaScreen DR=>6.48
O=C(Nc1ccc2c(c1)CN(C(=O)CN1CCOC1=O)CC2)c1ccccc1Cl	-8.5	0.1	3.2	0.1	x	x
COc1cccc(CN2CCN(C3CCCCC3C)CC2)c1OC (stereo not given)	86.5*	-1.5	0.8	0.0	20.2	10.2
COc1cccc(CN2CCCC(C(=O)NN)C2)c1OC (stereo not given)	55.0*	-0.3	27.4	-0.2	-7.1	-2.3
COc1cccc(NC(=O)/C=C/c2c(F)cccc2Cl)c1	33.7	-7.1	-27.6	0.5	x	x
COc1ccccc1-c1cnn2c(N3CCOCC3)ccnc12	-14.5	-1.4	-9.3	-0.5	x	x
COc1ccc(OC)c(CNc2cccc(C)c2)c1	64.1*	2.0	5.5	-0.2	15.3	21.8
NNC(=O)C1CCCN(Cc2cccc(Oc3ccccc3)c2)C1 (stereo not given)	53.8*	0.2	7.0	-0.1	-5.0	-5.1
OCCCNc1ccc2ncc(-c3ccc(OC(F)(F)F)cc3)n2n1	13.9	-0.7	-0.3	0.1	x	x
Fc1ccccc1CN1CCN(Cc2c[nH]c3ccccc23)CC1	65.4*	2.2	14.6	0.2	-2.2	-0.5
O=c1c2cc(Cl)ccc2[nH]c(=S)n1C1CCCCC1	8.4	0.6	2.5	0.1	x	x
CCC(OCC(O)CN1CCN(c2ccc(OC)cc2)CC1)c1ccccc1 (stereo not given)	0.6	-1.2	10.2	0.1	x	x
O=C(Nc1ccc(-c2cn[nH]c2)c(C(F)(F)F)c1)C1COc2ccccc2O1 (stereo not given)	61.3*	-0.1	-37.1	0.7	36.9*	3.5	AlphaScreen DR=>6.48
CCc1nc2ccccc2c(NC(=O)CN2CCN(CCO)CC2)c1C	69.4*	-0.2	-1.3	-0.1	7.2	10.2
CC(C)(C)C(=O)N1CCC(c2nc(-c3ccncc3)no2)CC1	-1.8	4.1	2.0	-0.1	x	x
O=Cc1cccc(OCCCn2cnc3ccccc32)c1	65.7*	1.8	13.7	-0.3	26.3	10.2
